# Source: PubChem BioAssay
# RORg inh – blocks mouse ROR gamma transcriptional activity. AID 2551. actives 5.4% (n = 310,000). Drosophila S2 Gal4-RORgamma UAS-luciferase reporter, 20 h. Potency, µM (top dose mostly 53.6 µM), actives largely listed as inhibitors; also: nearly all actives have a fitted effect of over 60% in size
# Target sequence (P51450 whole entry, looked up, the tested form may be a part): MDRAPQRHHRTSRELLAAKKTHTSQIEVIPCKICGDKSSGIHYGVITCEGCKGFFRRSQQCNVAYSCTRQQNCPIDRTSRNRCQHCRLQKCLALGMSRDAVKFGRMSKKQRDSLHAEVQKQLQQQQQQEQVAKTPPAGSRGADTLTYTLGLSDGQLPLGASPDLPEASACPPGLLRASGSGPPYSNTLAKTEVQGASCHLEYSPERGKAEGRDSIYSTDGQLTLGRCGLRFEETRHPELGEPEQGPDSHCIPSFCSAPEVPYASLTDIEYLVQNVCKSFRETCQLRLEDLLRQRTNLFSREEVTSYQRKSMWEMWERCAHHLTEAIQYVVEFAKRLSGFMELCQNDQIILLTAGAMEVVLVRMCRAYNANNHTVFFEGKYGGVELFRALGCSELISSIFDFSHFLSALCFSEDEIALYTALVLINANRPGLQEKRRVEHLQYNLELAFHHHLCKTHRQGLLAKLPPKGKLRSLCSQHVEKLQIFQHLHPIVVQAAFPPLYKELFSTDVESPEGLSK
#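 Drosophila S2 cells stably expressing Gal4-DBD/mouse RORγ fusion under metallothionein promoter plus UAS-luciferase; compound 1 h, then 700 uM CuSO4 induction for 20 h at ambient temperature; inhibition read as reduced luminescence.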
# DT40 TDP1 no CPT – qHTS for Inhibitors of human tyrosyl-DNA phosphodiesterase 1 (TDP1): qHTS in cells in absence of CPT. actives 15% (n = 420,000). Potency, µM (doses to about 46.2 µM), most hits filed as inhibitors. DT40 Tdp1-/- hTDP1 cells, no CPT, ATP luminescence, 48 h; also: nearly all actives have a fitted effect of over 55% in size
#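 Compound effects on proliferation are scored in DT40 Tdp1-/-;hTDP1 cells in the absence of CPT. ATP levels (CellTiter-Glo luminescence) are recorded after a ≥48 hr, 37 °C incubation.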
# IL1B secr inh – inflammasome signaling inhibition, IL-1 beta readout; activity change, % at 57.5 µM; THP-1 LPS/ATP IL-1B secretion, AlphaLISA, 16 h; stronger effect = lower value; actives 4.7% (n = 360,000); in the data active = activity change below about -50%; inconclusive = mostly about -30% to -49%
#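 THP-1 cells pretreated 1 hr with compounds (up to 57.5 uM final), then stimulated with LPS (250 ng/mL final) plus ATP (1.25 mM final); secreted IL-1B measured by AlphaLISA after 16 hr, decreased signal indicating inhibition.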
# TDP1 cell CPT – growth inhibition of DT40 Tdp1-/-;hTDP1 cells with camptothecin (screen for TDP1 inhibitors); Potency, µM (titrated, usually from 46.2 µM), actives largely listed as inhibitors; actives 12% (n = 420,000); chicken DT40 Tdp1-/-;hTDP1 cells + 20 nM CPT, ATP luminescence, 48 h; AID 686979; also: nearly all actives have a fitted effect of over 55% in size
#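 Chicken DT40 Tdp1-/- cells stably complemented with human TDP1 were seeded at 400 cells/well in medium containing 20 nM camptothecin, exposed to pin-transferred compounds, and grown at 37 °C for at least 48 hr. Viability was read as ATP luminescence.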
# VP16 counter – inhibits Gal4-VP16 luciferase reporter, ROR gamma counter-screen. AID 2546. Potency, µM (titrated, usually from 53.6 µM), usual class: inhibitors. actives 3.5% (n = 310,000). Drosophila S2 Gal4-VP16 UAS-luciferase, luminescence, 20 h;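 also: Gal4-VP16 expression switched on by copper sulfate through the metallothionein promoter; nearly all actives have a fitted effect of over 50% in size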
# LDHA inh – inhibitors of human lactate dehydrogenase A | AID 1347041 | activity change, % (values are at about 110 or 230 µM) | purified LDHA, NADH/diaphorase-resazurin fluorescence; stronger effect = lower value | P00338 | actives 0.15% (n = 480,000); in the data active = activity change below about -30%; inconclusive = mostly about -25% to -30%
#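 Resorufin fluorescence (ex540/em590), read at 0 and 20 min after diaphorase/resazurin addition, reports the NADH left after a 5 min room-temperature reaction of 2 nM human LDH5 with 0.06 mM NADH and 0.2 mM pyruvate.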
# Numbers stand for hits; i = inactive; ? = inconclusive; nt = no result given; [ ] = dose if it differs, or a comment. Compounds with a hit are over-represented: about 18% of the library has one in this group of screens. Unless noted, calls follow the shape of the dose curve; as a rule, active = well fitted curve in the direction sought with a large enough effect; inconclusive = small, poorly fitted or top-dose-only effect, or another doubt; inactive = no such curve, though single readings can be large; an effect the other way counts as inactive or inconclusive.
SMILES,RORg inh,DT40 TDP1 no CPT,IL1B secr inh,TDP1 cell CPT,VP16 counter,LDHA inh
Cc1ccc(S(=O)(=O)CNC(=S)c2ccc3ccccc3c2)cc1,11.2µM,18.4µM,?,?,?,i
CN(C)/C=C/C=C1C(=O)CC(C)(C)CC1=O,nt,nt,nt,nt,nt,i
COc1ccccc1C(=O)NC(=O)Nc1nc(-c2ccccc2)cc(C(F)(F)F)n1,i,?,i,15µM,i,i
O=C(NC1CCCCC1)n1c(=O)oc2ccc(Cl)cc21,i,13µM,i,12µM,i,i
O=C(COc1ccccc1-c1ccccc1)N/N=C/c1cccnc1,i,13µM,i,15µM,i,i
O=C(CN1C(=O)NC2(CCCC2)C1=O)OCCOc1ccccc1,i,i,i,?,i,i
CCc1ccc(CCC(=O)Nc2cccc3cccnc23)cc1,nt,nt,nt,nt,nt,i
Cc1csc(NC(=O)C2CC(=O)N(c3ccc4c(c3)OCCO4)C2)n1 (stereo not drawn),nt,i,i,i,nt,i
O=C1CC(Sc2ccc(Cl)cc2)C(=O)N1c1ccc2c(c1)OCCO2 (stereo not drawn),?,15µM,nt,2.9µM,?,i
Cc1c(C(=O)NCc2ccc(N(C)C)cc2)oc2c1-c1nn(Cc3cccc(Cl)c3)cc1CC2,nt,?,nt,?,nt,i
CC(O)(COc1ccccc1)c1ccc2c(c1)CN(Cc1cccn1-c1ccccn1)CCO2 (stereo not drawn),nt,16µM,nt,i[9.04 µM],nt,nt
COCCN(CCCO)Cc1ccco1,nt,nt,nt,nt,nt,i
CCc1nnc(NC(=O)CSc2nnc(-c3ccccc3O)o2)s1,0.11µM,i,i,i,1.1µM,i
O=C(NC(=S)N1CCN(C/C=C/c2ccccc2)CC1)c1cccnc1,0.4µM,i,i,i,0.89µM,i
Cc1nc2c(OCc3ccc(C(F)(F)F)cc3)cccn2c1N(C)C(=O)CCC1CCCC1,nt,?,i,?,nt,i
Cc1cc(C)c(C(N)C(=O)O)cc1C (stereo not drawn),nt,nt,nt,nt,nt,i
Cc1ccc2oc(C(=O)Nc3c(C)cccc3C)cc(=O)c2c1,nt,nt,nt,nt,nt,i
C=C(C)COc1ccc2c(C)c(CC(=O)Nc3ccc4c(c3)OCO4)c(=O)oc2c1,nt,nt,nt,nt,nt,i
Cc1ccc(C(=O)COC(=O)c2cccc(C)c2C)cc1,nt,nt,nt,nt,nt,i
CCN1CCCC1CNC(=O)C1CCN(Cc2nc(-c3cccc(Br)c3)oc2C)CC1 (stereo not drawn),i,2.9µM,-83,5.8µM,i,i
CCN(c1cccc(C)c1)S(=O)(=O)c1ccc2c(c1)CCN2C(C)=O,i,16µM,i,?,i,i
O=C(CSc1nc2ccsc2c(=O)n1-c1ccccc1)NC1CCCC1,nt,nt,nt,nt,nt,i
O=C(NC(=S)Nc1ccccn1)c1ccco1,13µM,?,i,13µM,?,i
CC(C(=O)NC1C=CS(=O)(=O)C1)N1C(=O)/C(=C/c2cccc(Cl)c2)SC1=S (stereo not drawn),?,i,-67.8,16.4µM,i,i
C=CC[C@@H](CC(=O)N(CCO)Cc1ccccc1)C(=O)N[C@H](COC(=O)[C@@H](CC=C)CC(=O)OC(C)(C)C)Cc1c[nH]c2ccccc12,nt,23µM,-56,18µM,nt,i
SMILES,RORg inh,DT40 TDP1 no CPT,IL1B secr inh,TDP1 cell CPT,VP16 counter,LDHA inh
COCCNc1nnnc2c1sc1nc(N3CCOCC3)c3c(c12)CCCC3,i,nt,nt,nt,i,nt
COc1ccccc1-c1nnc(NC(=O)OCC(C)C)s1,i,i,i,i,i,i
O=C(Cc1ccc(F)cc1)NCC1CCN(Cc2cccs2)CC1,nt,nt,nt,nt,nt,i
CCOC(=O)C(CC)n1cnc2c(nnn2-c2ccc(OC)cc2)c1=O (stereo not drawn),i,i,i,i,i,i
Cc1ccc(C(=O)Nc2nc(-c3ccc([N+](=O)[O-])cc3)cs2)o1,i,11.6µM,i,14.6µM,?,i
COc1ccc(Cl)cc1NC(=O)CN(C)C(=O)CN1C(=O)NC(C)(c2ccc3ccccc3c2)C1=O (stereo not drawn),nt,14.6µM,-52.9,?,nt,i
COc1ccc(C(=O)CC(=O)C(=O)Nc2ccc(C)cc2Cl)cc1,i,16µM,i,?,i,i
C=CCc1cc(Cl)ccc1OCCNCCCOC,i,?,?,?,i,i
Cc1ccc(CCNC(=O)c2ccc3c(c2)c(C)c(C)n3Cc2ccccc2)cc1,nt,?,nt,16µM,nt,i
COc1ccc(-c2nc3nc(C)cc(Nc4ccc(C(C)=O)cc4)n3n2)cc1,nt,14.6µM,nt,?,nt,i
CC(Sc1nnnn1C1CCCC1)C(=O)c1c[nH]c2ccccc12 (stereo not drawn),nt,nt,nt,nt,nt,i
CSc1nc(C)c(CCC(=O)Nc2nc(-c3ccc4c(c3)CCO4)cs2)c(C)n1,nt,nt,nt,nt,nt,i
Cc1nn(-c2ccccc2)nc1C(=O)Nc1ccc2c(c1)OCCO2,i,i,?,i,i,i
COc1ccc(C(O)(CCC(C)C)C(CN2CCOCC2)c2ccc(Cl)cc2)cc1 (stereo not drawn),i,15µM,-81,?,i,i
OCc1ccccc1-c1nc(NCc2ccccc2)nc2ccsc12,nt,i,i,?,nt,i
COc1ccc(-c2cc(-c3ccc(OC)c(OC)c3)n[nH]2)c(O)c1,4µM,21µM,i,26µM,?,i
Nc1nc2ccccc2cc1C(=O)NCc1ccc(-c2ccccc2)cc1,nt,0.16µM,i,1µM,nt,i
CNC(=O)CSc1nc2cc(S(=O)(=O)Nc3ccccc3OC)ccc2o1,i,i,i,i,i,i
COc1ccc(Oc2ccc(N/C=C3\CCCC3=O)cc2)cc1,i,26µM,i,?,i,i
CCCCCCSc1nnc(-c2cnn(-c3ccccc3)c2-n2cccc2)n1C,i,20.6µM,i,?,?,i
COC(=O)c1ccc(NC(=S)Nc2ccc3ccccc3c2)cc1,12.6µM,i,i,i,?,i
CCN(CC)S(=O)(=O)c1cc(NC(=O)C2CCCN(C(=O)c3ccc(Cl)cc3)C2)ccc1C (stereo not drawn),nt,nt,nt,nt,nt,i
COc1cc2c(cc1OC)C(c1ccccc1)=NCC2,i,?,i,i[9.04 µM],?,i
CCOC(=O)C1(C)NC(c2ccccc2F)C2C(=O)N(c3cccc(C(C)=O)c3)C(=O)C21 (stereo not drawn),i,18µM,i,23µM,i,i
CCc1nc(SCC(=O)N2c3ccccc3CC2C)c2c(C)c(C)sc2n1 (stereo not drawn),i,10µM,?,9.2µM,?,i
SMILES,RORg inh,DT40 TDP1 no CPT,IL1B secr inh,TDP1 cell CPT,VP16 counter,LDHA inh
COc1ccc(C(=O)N2c3ccccc3C=CC2C#N)cc1 (stereo not drawn),i,?,i,i,i,i
Cc1ccc(NC(=O)c2nc3ccccc3n(C)c2=O)cc1C,nt,nt,nt,nt,nt,i
Cc1cccc(NC(=S)/N=C(\N)Nc2nc(C)c3ccccc3n2)c1,2.2µM,?,i,18µM,5µM,i
Cc1cc(C)cc(NC(=O)CN2CCc3ccccc3C2)c1,i,i,i,i,i,i
COc1cc2c(cc1NS(=O)(=O)c1cccc(C#N)c1)n(C)c(=O)n2C,nt,?,nt,21µM,nt,i
O=C(c1ccccc1)c1cn(Cc2ccc(F)cc2)c2ccccc2c1=O,nt,?,nt,?,nt,i
Cc1ccc(NC(=S)NCCCN2CCOCC2)cc1C,i,i,i,i,i,i
CCn1nc(C(=O)OCC(=O)Nc2c(Cl)cc(Cl)cc2Cl)c2ccccc2c1=O,nt,nt,nt,nt,nt,i
